This test can be described thus: HepG2 cell cytotoxicity, dose response, cytotoxicity control, ATP luminescence, dry powder, Set4 (AID 743143). Particulars: HepG2 viability, CellTiter-Glo ATP luminescence, 72 h; series mostly up to 26 µM. (In general: Cellular ATP, detected with luciferase, serves as a proxy for viable cell number.)

Results with a measured potency or affinity are listed apart. Calls of active or inactive are those of the source.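 Rule for the calls: active = falling signal curve whose fitted half-maximal dose lies at or below the top valid tested dose; inconclusive = flat fit showing 30 to 70% loss, or poor fit; inactive = rising signal, flat within 30%, or half-maximal dose above top.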

For the molecule `COc1ccc(C(=O)NCCC(=O)N[C@@H]2CCCc3ccccc32)cc1`, the result was inactive.

`O=C(CNC(=O)c1ccc(C(F)(F)F)cc1)N[C@@H]1CCCc2ccccc21`: the molecule was called inactive.

In the case of `CC(CC(=O)NC1CCCc2ccccc21)NC(=O)c1ccccc1` (stereo not drawn), the outcome was inactive.

On to `O=C(CCNC(=O)c1ccccc1Cl)NC1CCCc2ccccc21` (stereo not drawn), for which the outcome was inactive.

Take `C[C@@H](NC(=O)CCNC(=O)c1ccc(Cl)cc1)c1ccccc1`: the call was inactive.

For `O=C(CCNC(=O)c1ccc(F)cc1)N[C@@H]1CCCc2ccccc21`, the molecule was classed as inactive.

Consider `NCCC(=O)N[C@@H]1CCCc2ccccc21`, for which the call was inactive.

In the case of `O=C(CCNC(=O)c1ccc2c(c1)OC(F)(F)O2)N[C@@H]1CCCc2ccccc21`, the outcome was inactive.

Take `O=C(CCNC(=O)c1ccc(Cl)cc1)N[C@@H]1CCc2ccccc21`: the molecule was called inactive.

In the case of `CC(NC(=O)C1CCCN(C(=O)c2ccc(Cl)cc2)C1)c1ccccc1` (stereo not drawn), the outcome was inactive.

As to `O=C(CNC(=O)c1ccc(Cl)cc1)N[C@@H]1CCCc2ccccc21`, the result was inactive.

As to `CC(c1ccccc1)N(C)C(=O)CCNC(=O)c1ccc(Cl)cc1` (stereo not drawn), the result was inactive.

Take `CC(C)(C)OC(=O)NCCC(=O)N[C@@H]1CCCc2ccccc21`: the molecule was classed as inactive.

Regarding `CC(CC(=O)N(C)C1CCCc2ccccc21)NC(=O)c1ccccc1` (stereo not drawn), the call was inactive.

In the case of `O=C(NC1CCOc2ccccc21)C1CCCN(C(=O)c2ccc(Cl)cc2)C1` (stereo not drawn), the call was inactive.

Consider `N#Cc1ccc(C(=O)NCCC(=O)N[C@@H]2CCCc3ccccc32)cc1`, for which the molecule was classed as inactive.

Consider `O=C(CCCNC(=O)c1ccc(Cl)cc1)N[C@@H]1CCCc2ccccc21`, for which the outcome was inactive.

On to `O=C(CCNC(=O)c1cccc(Cl)c1)N[C@@H]1CCCc2ccccc21`, for which the call was inactive.

The values above are taken from PubChem BioAssay AID743143 (Broad Institute, 2013).
